Bioassay records (PubChem)
HP1b chromo inh: HP1-beta chromodomain-methylated histone interaction inhibition | P83916 | AlphaScreen HP1-beta / biotin-H3K9me3 peptide binding | Potency, µM (series often up to 114 µM), inactives show at the highest dose activity change, negative = inhibition, actives largely listed as inhibitors | hit rate 0.56% among 390,000; further: nearly all actives have a fitted effect of over 70% in size
Target sequence (P83916 whole entry, looked up): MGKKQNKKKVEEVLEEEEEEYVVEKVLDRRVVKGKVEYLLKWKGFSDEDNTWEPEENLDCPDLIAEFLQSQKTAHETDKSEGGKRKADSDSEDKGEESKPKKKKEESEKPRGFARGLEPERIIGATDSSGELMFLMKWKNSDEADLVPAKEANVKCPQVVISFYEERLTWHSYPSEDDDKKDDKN
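Compound inhibition of the preformed complex between 50 nM HP1-beta and 50 nM biotinylated H3K9me3 peptide was read by AlphaScreen. Buffer was PBS pH 7.4 with 0.01% Tween-20. Incubations ran 30 min at room temperature, with 10 ug/mL donor/acceptor beads.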
G9a inh: inhibitors of human histone lysine methyltransferase G9a. hit rate 8.8% among 350,000. G9a H3K9 monomethylation, AlphaScreen, 2 h. AID 504332. Q96KQ7. Potency, µM (top dose mostly 102 µM), inactives show at the top dose activity, negative = inhibition, actives largely listed as inhibitors; further: on the % scale 0 is the no-effect control and ±100 the full control effect; nearly all actives have a fitted effect of over 75% in size
Target sequence (Q96KQ7 913-1193 limits assumed): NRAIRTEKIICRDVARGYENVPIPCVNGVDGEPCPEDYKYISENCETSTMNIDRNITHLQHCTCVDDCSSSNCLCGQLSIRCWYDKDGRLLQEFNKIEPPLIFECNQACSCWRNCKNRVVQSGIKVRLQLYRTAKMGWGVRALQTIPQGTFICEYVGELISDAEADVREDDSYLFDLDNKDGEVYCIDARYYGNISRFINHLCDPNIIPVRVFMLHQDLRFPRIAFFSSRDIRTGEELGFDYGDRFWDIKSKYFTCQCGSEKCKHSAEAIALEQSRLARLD
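Methyltransferase reactions run at room temperature for 2 h (20 nM enzyme, 500 nM biotin-H3K9 peptide, 20 uM SAM) after a 15 min compound preincubation; product detected by AlphaScreen beads and anti-H3K9me1 antibody.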
JMJD2A Tudor: inhibitors of human JMJD2A Tudor domain | hit rate 4.4% among 390,000 | O75164 | Potency, µM (titrated, usually from 114 µM), inactives show top-dose activity change, negative = inhibition, most hits filed as inhibitors | AlphaScreen JMJD2A-Tudor / H3K4me3 peptide binding | AID 504339; further: on the % scale 0 is the no-effect control and ±100 the full control effect; nearly all actives have a fitted effect of over 50% in size
BAZ2B block: inhibitors of human BAZ2B bromodomain. AlphaScreen BAZ2B-H3K14Ac peptide displacement. AID 504333. hit rate 4.4% among 360,000. Potency, µM (top dose mostly 114 µM), without a hit: at the top dose activity change, negative = inhibition, most hits filed as inhibitors. Q9UIF8; further: on the % scale 0 is the no-effect control and ±100 the full control effect; nearly all actives have a fitted effect of over 60% in size
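Complex of BAZ2B and biotin-H3K14Ac (50 nM apiece) forms over 30 min at RT, then faces library compounds up to 110 uM for another 30 min; AlphaScreen beads added, 20 min dark incubation, luminescence read.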
Sfp PPTase inh: blocks B. subtilis Sfp PPTase activity; AID 1490; Potency, µM, for inactives: largest response in the series, negative = inhibition, most hits filed as inhibitors; Biochemical Sfp PPTase activity, qHTS; hit rate 3.5% among 310,000; Q9F4F7;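 further: the enzyme is Sfp with the accession as filed and its product quenches rhodamine fluorescence; 0% = enzyme reaction without inhibitor and -100% = no enzyme wells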
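Fluorescence-quenching assay: 15 nM Sfp-PPTase preincubated 15 min at room temperature with compound, then 5 uM rhodamine-CoA and 12.5 uM BHQ-2-labelled YbbR peptide added. Fluorescence (ex 525/em 598 nm) read at start and after 30 min; difference gives rate.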
Starred values were filed as active, the others as inactive; ? = inconclusive; nt = no result shown; ! = a repeat was not active; [ ] = dose if it differs, or a comment. Most compounds without a hit are left out; they make up all but 12% or so of the library. The call rests on the fitted dose curve; in most records, active means well fitted curve in the direction sought with a large enough effect; inconclusive means small, poorly fitted or top-dose-only effect, or another doubt; inactive means no such curve, though single readings can be large; an effect the other way counts as inactive or inconclusive. Potency means the concentration at half of the fitted maximal effect.

SMILES	HP1b chromo inh	G9a inh	JMJD2A Tudor	BAZ2B block	Sfp PPTase inh
O=C(CSc1nnc(Cc2ccccc2)o1)NCc1ccc2c(c1)OCO2	15.3%	-6.3%	-3.5%	-5.2%	1.3%
CC1=CS(=O)(=O)CC1Sc1nc2ccccc2[nH]1 (stereo not drawn)	23.9%	79.4µM*	-34.5%	-6.2%	-6.0%
COc1ccccc1OCC(=O)Nc1ccccn1	31.1%	20µM*	-6.8%	3.6%	1.2%
O=C(Nc1ccccc1F)Nc1ccccc1F	50.8%	9.1%	11.4%	-0.2%	21.4%
CC(=O)Nc1ccc2cc3ccc(NC(C)=O)cc3nc2c1	25.4%	nt	-5.7%	-10.6%	-3.1%
N#Cc1ccccc1NC(=O)CN1C(=O)NC(Cc2c[nH]c3ccccc23)C1=O (stereo not drawn)	24.7%	10µM*	-10.1%	-3.4%	nt
CN(C)c1ccc(C(c2ccc(N(C)C)cc2)C(O)c2ccccc2)cc1 (stereo not drawn)	?	nt	22.4µM*	nt	nt
CNC(=O)c1csc(-c2ccc(Cl)cc2)n1	30.5%	0.7%	-9.7%	-21.1%	-3.1%
CCCCN1C(=O)C2NN=C(C(=O)OC)C2C1=O (stereo not drawn)	18.5%	?	31.7%	?	3.8%
CN(C)CCCN(C(=O)c1ccc(S(=O)(=O)N2CCOCC2)cc1)c1nc2cc3c(cc2s1)OCO3	38.7%	nt	-11.9%	-13.6%	-6.4%
Cc1ccc(C23CC4CC(CC(CC(=O)NC(C)(C)CO)(C4)C2)C3)cc1	40.9%	9.5%	-1.0%	-3.3%	6.8%
O=C(O)/C=C/c1cnc[nH]1	35.9%	12.6µM*!	-12.9%	6.6%	-16.6%
C/C=C(\C)CN1CCN(c2ccccc2)CC1	8.1%	50.1µM*	-15.6%	?	9.7%
CSc1nc(NCc2ccco2)c2sc3nc(C(C)C)c4c(c3c2n1)CC(C)(C)OC4	7.7%	?	-19.8%	-2.8%	?
O=C(Oc1ccc(Cl)cc1)c1ccc(N2CCOCC2)c([N+](=O)[O-])c1	-20.5%	?	?	?	-3.7%
Nc1nc(SCC(=O)c2cc(F)ccc2F)n[nH]1	0.6%	39.8µM*	-24.8%	-21.0%	0.2%
CNc1cccc2c1C(=O)c1ccccc1C2=O	8.91µM*	8.91µM*	2.82µM*	3.16µM*	10.9%
O=C(NCCc1ccccc1Cl)C1CCN(S(=O)(=O)c2cccs2)CC1	16.1%	-53.0%[2.33 µM]	-9.5%	22.6%	?
Cc1ccc(S(=O)(=O)c2nc(-c3ccccc3Cl)oc2N2CCN(C)CC2)cc1	?	nt	50.1µM*	nt	nt
O=S(=O)(Nc1ccc(N2CCCCC2)cc1)c1ccc(F)cc1	?	nt	?	79.4µM*	-0.3%
COc1ccc(OC)c(/C=C/C(=O)c2ccc3c(c2)OCCO3)c1	46.0%	6.2%	-10.3%	?	-22.1%
COc1ccc(/C=C/C(=O)Nc2nc3n(n2)C(c2ccccc2)C=C(c2ccc(Cl)cc2)N3)cc1 (stereo not drawn)	36.7%	-0.9%[59 µM]	-15.9%	-5.4%	nt
Cc1ccc(OCC(=O)c2c(N)n(C)c(=O)n(C)c2=O)c([N+](=O)[O-])n1	20µM*	59.9%[12.7 µM]	?	25.1µM*	nt
CC1=CC(c2ccccc2)n2nc(N3C(=O)C4CC=CCC4C3=O)nc2N1 (stereo not drawn)	22.8%	25.1µM*	-32.8%	-35.0%	8.5%
CCC(=O)N1CCc2cc(Br)cc(S(=O)(=O)N3CCC(C(=O)NCCCOC(C)C)CC3)c21	4.9%	-7.1%	7.9%	-2.4%	-8.6%
SMILES	HP1b chromo inh	G9a inh	JMJD2A Tudor	BAZ2B block	Sfp PPTase inh
CC(C)NS(=O)(=O)c1ccc(CCC(=O)N2CCCC2)cc1	13.0%	nt	-9.8%[11.4 µM]	-9.0%	5.3%
CN(C(=O)COC(=O)/C=C/c1ccccc1[N+](=O)[O-])c1ccccc1	21.4%	3.4%	-11.7%	-29.2%	1.8%
CNC(=S)Nc1cc(S(=O)(=O)Nc2cc(Cl)ccc2Cl)ccc1N1CCCC1	-8.1%	50.1µM*	?	-38.2%	-9.0%
Cc1nc(Nc2ccc(C(=O)O)cc2)nc(Nc2ccc(C(=O)O)cc2)c1[N+](=O)[O-]	45.3%	44.7µM*	-27.4%	-38.5%	13.6%
Cc1ccc(C(=O)Nc2nnc(CC(=O)N/N=C/c3ccncc3)s2)cc1	22.6%	35.5µM*	?	?	-23.7%
COc1cc([N+](=O)[O-])ccc1NC(=O)CCCOc1ccc(C)cc1	-32.6%	-48.7%	-16.0%[11.4 µM]	-13.1%	-15.9%
